# Data taken from PubChem BioAssay (NCATS).
# “And” between values parts separate entries of the source, which are not always exact repeats. Equal entries are not always repeated. Records with an inconclusive call do not appear. A call without a number means that no potency is given here. The source made the active and inactive calls. Unless noted, calls follow the shape of the dose curve; as a rule, active = well fitted curve in the direction sought with a large enough effect; inconclusive = small, poorly fitted or top-dose-only effect, or another doubt; inactive = no such curve, though single readings can be large; an effect the other way counts as inactive or inconclusive.
# Assays:
# [1] = Cell Viability - BJ (AID 421; calls by dose curve;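 also: potency is read from the fitted curve at half-maximal effect; cells exposed to compound for 40 hours at 37 °C before readout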); conditions: BJ fibroblast viability, qHTS
# Method in brief: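 Normal human BJ foreskin fibroblasts, 1500/well in complete medium, treated 40 hr at 37 °C. Cellular ATP by CellTiter-Glo luminescence; normalized to DMSO and 100 uM tamoxifen, AC50 from Hill fit.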
# [2] = Cell Viability - HepG2 (AID 433; calls by dose curve;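 also: potency is read from the fitted curve at half-maximal effect; cells exposed to compound for 40 hours; potency for ATP loss meaning cytotoxicity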); conditions: qHTS
# Method in brief: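 In this qHTS format, a 40 h, 37 °C compound incubation of HepG2 cells in complete medium precedes a 20 min CellTiter-Glo step at room temperature. Tamoxifen and doxorubicin serve as positive controls; Hill-equation fits yield AC50.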
# [3] = Cell Viability - Mesenchymal (AID 546); conditions: mesenchymal cells viability, qHTS; activity change, negative = cytotoxicity: at 91.7 µM (top of the series);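 also: cells exposed to compound for 40 hours before reading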
# Method in brief: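 In this qHTS cytotoxicity format, glomerulus-derived human mesenchymal kidney cells received compound for 40 hr, then luciferase-based ATP quantitation. Concentration-response data were fitted with the Hill equation.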
# [4] = Cell Viability - LYMP1-002 - Assay at 16 hr (AID 948); conditions: LYMP1-002 lymphoblastoid cell viability; series mostly up to 92.2 µM
# Method in brief: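 In this qHTS, lymphoblastoid LYMP1-002 cells (human) receive compounds for 16 hr at 37 C. Viability is taken from CellTiter-Glo ATP luminescence, and AC50 derives from standard Hill fits.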
# [5] = MultiTox-Fluor Cytotoxicity Assay - LYMP1-002 - Live Cells (AID 955); conditions: LYMP1-002 lymphoblastoid live-cell protease fluorescence viability; series mostly up to 46.1 µM;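 also: cells exposed to compound for 16 hours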
# Method in brief: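 Cells were seeded at 2500 per well and incubated 5 hr. Compounds were then added for 16 hr at 37 C, followed by MultiTox-Fluor reagent for 60 min at room temperature and fluorescence reading of viable-cell protease signal.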
# [6] = Cell Viability - LYMP2-013 (AID 970); conditions: LYMP2-013 lymphoblastoid cells viability; series mostly up to 92.2 µM; also: nearly all actives have a fitted effect of over 55% in size
# Method in brief: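 Cytotoxicity is scored as a concentration-dependent drop in intracellular ATP in human lymphoblastoid cells after 24 hr compound exposure at 37 C. ATP is quantified by luciferase luminescence, and AC50 values come from Hill-equation modeling.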
# [7] = Cell Viability - LYMP2-023 (AID 975); conditions: LYMP2-023 lymphoblastoid cell viability; series mostly up to 92.2 µM; also: nearly all actives have a fitted effect of over 55% in size
# Method in brief: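 Steps: seed 2500 human lymphoblastoid cells per well, incubate 5 hr at 37 C, add compound for 24 hr at 37 C, add CellTiter-Glo, hold 30 min at room temperature, read luminescence. AC50 derived by Hill modelling.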
# [8] = Cell Viability - LYMP2-002 (AID 977); conditions: LYMP2-002 lymphoblastoid cell viability, qHTS; series mostly up to 92.2 µM;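 also: compound exposure lasted 24 h at 37 °C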
# Method in brief: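 In this qHTS viability screen, 2500 human lymphoblastoid cells per well receive compound for 24 hr at 37 C, and luciferase-based ATP luminescence gives the viability signal. Tetraoctylammonium bromide serves as positive control.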
# [9] = Cell Viability - LYMP2-006 (AID 978); conditions: LYMP2-006 lymphoblastoid cell viability, qHTS; series mostly up to 92.2 µM; also: nearly all actives have a fitted effect of over 60% in size
# Method in brief: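 In this cytotoxicity screen, the human lymphoblastoid line grew in complete medium with test compounds for 24 hr at 37 C. Cellular ATP served as the viability signal.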
# [10] = Cell Viability - LYMP2-008 (AID 980); conditions: LYMP2-008 lymphoblastoid cell viability, qHTS; series mostly up to 92.2 µM; also: nearly all actives have a fitted effect of over 60% in size
# Method in brief: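 Cells seeded at 2500/well and rested 5 hr at 37 C; compounds added over a concentration range and incubated 24 hr at 37 C; CellTiter-Glo added, 30 min at room temperature; luminescence read and AC50 fitted with Hill model.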
# [11] = Cell Viability - LYMP2-020 (AID 986); conditions: series mostly up to 92.2 µM; also: nearly all actives have a fitted effect of over 55% in size
# Method in brief: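 Seed 2500 cells per well and incubate 5 hr at 37 C. Add compounds at a concentration series and incubate 24 hr at 37 C. Add CellTiter-Glo, wait 30 min at RT, read luminescence, and fit a Hill curve for AC50.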
# [12] = Cell Viability - LYMP1-002 - Assay at 40 hr (AID 994); conditions: LYMP1-002 lymphoblastoid cell viability; series mostly up to 92.2 µM; also: nearly all actives have a fitted effect of over 60% in size
# Method in brief: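 Cells are plated at 2500 per well and rested 5 hr at 37 C. Compounds are added and incubated 40 hr at 37 C. CellTiter-Glo reagent is added for 30 min at room temperature before luminescence is read.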
# [13] = qHTS assay for small molecule antagonists of retinoid X receptor alpha signaling (AID 588546); conditions: HEK293T RXRa-UAS-bla, beta-lactamase ratio, antagonist mode; measured here: W530 green channel, cytotoxicity proxy;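 also: cells stimulated with 9-cis-retinoic acid as agonist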
# Method in brief: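 Beta-lactamase reporter inhibition, read as CCF4 fluorescence ratio (ex 405, em 460/530 nm) after 2 h at RT. HEK293T UAS-bla cells, 2500/well, were stimulated with 9-cis-RA at 500 or 100 nM final alongside test compound for 18 h at 37 C.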
# [14] = qHTS assay for environmental chemicals that activate the Aryl hydrocarbon Receptor (AhR) signaling pathway (AID 651777); conditions: 1A2-DRE human hepatoma cells, luciferase, 24 h; activation: stronger effect = higher value; also: nearly all actives have a fitted effect of over 15% in size
# Method in brief: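 Measured luciferase activity, read 30 min after One-Glo addition at room temperature, from human hepatoma cells bearing a dioxin response element–CYP1A2 promoter reporter and exposed to compound for 24 hr at 37 C.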
# [15] = Cellular Toxicity (caspase-3) Jurkat (AID 655); conditions: Jurkat caspase-3 activation, luminescence; caspase-3 activation: at 92.2 µM (top of the series), DMSO = 0%, tamoxifen = 100%;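 also: cells exposed to compound for 16 h at 37 °C before reading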
# Method in brief: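 qHTS in human Jurkat T-cell leukemia line: 16 hr compound treatment at 37 °C, caspase-3/7 activity measured by Caspase-Glo luminescence. AC50 derived from Hill equation.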
# [16] = Cell Viability - LYMP2-003 (AID 965); conditions: LYMP2-003 lymphoblastoid cell viability; series mostly up to 92.2 µM;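 also: cells exposed to compounds for 24 h before reading; nearly all actives have a fitted effect of over 50% in size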
# Method in brief: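 qHTS, human lymphoblastoid line, 2500 cells/well, complete medium. 24 h drug, 37 C. ATP-based luminescent readout; Hill-fit AC50.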
# [17] = Cell Viability - LYMP2-011 (AID 969); conditions: LYMP2-011 lymphoblastoid cells viability; series mostly up to 92.2 µM; also: nearly all actives have a fitted effect of over 60% in size
# Method in brief: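 In this qHTS cytotoxicity format, compounds are tested across concentrations on human lymphoblastoid cells in complete medium for 24 hours at 37 C. Viability is taken as cellular ATP measured by luciferase luminescence.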
# [18] = Cell Viability - LYMP2-012 (AID 982); conditions: LYMP2-012 lymphoblastoid cell viability qHTS; series mostly up to 92.2 µM;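 also: cellular ATP by luciferase luminescence where a drop means cytotoxicity; cells exposed to compound for one day before reading; nearly all actives have a fitted effect of over 55% in size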
# [19] = Cell Viability - LYMP2-022 (AID 987); conditions: LYMP2-022 lymphoblastoid cell viability; series mostly up to 92.2 µM; also: nearly all actives have a fitted effect of over 55% in size; also: potency is read from the fitted curve at half-maximal effect
# Method in brief: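 Cells were seeded at 2500 per well, rested 5 hr at 37 C, and treated with titrated compounds for 24 hr at 37 C. Cellular ATP was then quantified by luciferase luminescence, and AC50 values were derived from Hill-modelled concentration-response curves.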
# [20] = Cell Viability - LYMP2-024 (AID 988); conditions: LYMP2-024 lymphoblastoid cell viability; series mostly up to 92.2 µM; also: nearly all actives have a fitted effect of over 60% in size; also: potency is read from the fitted curve at half-maximal effect
# Method in brief: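 qHTS cytotoxicity, human lymphoblastoid line, complete medium; 24 h cpd treatment, 37 C; CellTiter-Glo ATP luminescence readout; tetraoctylammonium bromide positive control; AC50 via Hill fit.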
SMILES,Potency [1],Potency [2],Potency [3],Potency [4],outcome [5],Potency [6],Potency [7],Potency [8],Potency [9],Potency [10],Potency [11],Potency [12],max response [13],activation [14],Potency [15],Potency [16],Potency [17],Potency [18],Potency [19],Potency [20]
Nc1ccc(-c2ccc(N)c(O)c2)cc1O,> 92 µM (inactive),> 92 µM (inactive),inactive,inactive,inactive,inactive,inactive,inactive,inactive,inactive,inactive,inactive,-41.6%,-0.254% (inactive),–,–,–,–,–,–
O=c1[nH]ncc2ccccc12,> 92 µM (inactive),> 92 µM (inactive),inactive,inactive,inactive,inactive,inactive,inactive,inactive,inactive,inactive,inactive,-5.72%,0.167% (inactive),inactive,inactive,inactive,inactive,inactive,inactive
Oc1ccc(O)c2c(O)cccc12,> 92 µM (inactive),> 92 µM (inactive),inactive,inactive,inactive,–,–,–,–,–,–,inactive,-12.8%,–,–,–,–,–,50.1 µM (active),50.1 µM (active)
O=C(OCc1ccccc1)c1ccccc1O,> 92 µM (inactive),> 92 µM (inactive),inactive,inactive,inactive,inactive,inactive,inactive,inactive,inactive,inactive,inactive,-7.45% and -18.3%,-0.76% (inactive) and -0.296% (inactive),inactive,inactive,inactive,inactive,inactive,inactive
CCN(CC)c1ccc2c(C)cc(=O)oc2c1,> 92 µM (inactive),> 92 µM (inactive),inactive,inactive,–,inactive,inactive,inactive,inactive,inactive,inactive,inactive,–,6.67% (inactive),inactive,inactive,inactive,inactive,inactive,inactive
COc1ccc([N+](=O)[O-])cc1N,> 92 µM (inactive),> 92 µM (inactive),inactive,inactive,inactive,inactive,inactive,inactive,inactive,inactive,inactive,inactive,0.433% and 4.58%,1.04% (inactive) and 4.76% (inactive),inactive,inactive,inactive,inactive,inactive,inactive
C[Si](C)(C)Cl,> 92 µM (inactive),> 92 µM (inactive),inactive,inactive,inactive,inactive,inactive,inactive,inactive,inactive,inactive,inactive,3.42%,1.28% (inactive),inactive,inactive,inactive,inactive,inactive,inactive
CCCC(=O)OC(=O)CCC,> 92 µM (inactive),> 92 µM (inactive),inactive,inactive,inactive,inactive,inactive,inactive,inactive,inactive,inactive,inactive,-8.03% and -4.72%,0.206% (inactive) and -0.322% (inactive),inactive,inactive,inactive,inactive,inactive,inactive
c1c[nH]cn1,> 92 µM (inactive),> 92 µM (inactive),inactive,inactive,inactive,inactive,inactive,inactive,inactive,inactive,inactive,inactive,-8.47%,-1.48% (inactive),inactive,inactive,inactive,inactive,inactive,inactive
NC(=O)c1ccc([N+](=O)[O-])cc1,> 92 µM (inactive),> 92 µM (inactive),inactive,inactive,inactive,inactive,inactive,inactive,inactive,inactive,inactive,inactive,-6.07%,-1.24% (inactive),inactive,inactive,inactive,inactive,inactive,inactive
CCc1ccc(C(c2ccc(CC)cc2)C(Cl)Cl)cc1,> 92 µM (inactive),> 92 µM (inactive),inactive,inactive,inactive,inactive,inactive,inactive,inactive,inactive,inactive,inactive,-4.78%,-0.69% (inactive),inactive,inactive,inactive,inactive,inactive,inactive
CCCCNCC,> 92 µM (inactive),> 92 µM (inactive),inactive,inactive,inactive,inactive,inactive,inactive,inactive,inactive,inactive,inactive,-20.9%,-0.56% (inactive),inactive,inactive,inactive,inactive,inactive,inactive
CN(C)c1ccc(Cc2ccc(N(C)C)cc2)cc1,> 92 µM (inactive),> 92 µM (inactive),inactive,inactive,inactive,inactive,inactive,inactive,inactive,inactive,inactive,inactive,3.74% and -6.02%,8.36% (inactive) and 2.98% (inactive),inactive,inactive,inactive,inactive,inactive,inactive
